The values that follow come from PubChem BioAssay.

Activity calls are given as the source filed them.

Experiment [1] is described as follows: optical density shifts of acrAB sulA E. coli – strain DRC41, OD650, 48 h, E. coli filamentation inducer project, primary screen (AID 1152).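 Also: E. coli MC1000 strain DRC41 lacking acrAB efflux pump and sulA.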 The following applies: higher = more signal, called active from +8 up or from −8 down.
Experiment [2] can be described thus: probe aLefty1 binding on compound microarray – biochemical, small-molecule microarray, 635/667 nm fluorescence, primary screen (AID 1153).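 Also: score merges spot fluorescence with signal-to-noise ratio from the scanned slide images.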 The conditions noted are these: higher = more signal.
Experiment [3] in a line: plasmodial surface anion channel blockers, osmotic lysis – cell-based, P. falciparum Indochina, OD700, 1 h, primary screen (AID 1154). The conditions noted are these: P. falciparum Indochina infected RBC osmotic lysis, higher = more signal, called active from +8 up or from −8 down.
Experiment [4] can be described thus: plasmodial surface anion channel blockers, osmotic lysis – cell-based, P. falciparum Indochina, OD700, 2 h, primary screen (AID 1155).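 Also: lysis reports solute entry through the parasite surface anion channel PSAC.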 The following applies: P. falciparum Indochina infected erythrocytes, higher = more signal, called active from +8 up or from −8 down.
Experiment [5] can be described thus: changes in parasitized red cell lysis, either direction – P. falciparum Indochina, OD700, 3 h, PSAC antagonist project, primary screen (AID 1156). The following applies: P. falciparum-infected erythrocytes, osmotic lysis, higher = more signal, called active from +8 up or from −8 down.
Experiment [6] is described as follows: plasmodial surface anion channel blockers, osmotic lysis – cell-based, P. falciparum Indochina, OD700, 18 h, primary screen (AID 1157). The following applies: P. falciparum Indochina infected erythrocytes, osmotic lysis OD700, 18 h; higher = more signal, called active from +8 up or from −8 down.
A short description of experiment [7]: S6 kinase pathway phospho-S6 level changes – cell-based, A549, cytoblot, luminescence, serum-stimulated, primary screen (AID 1158).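 Also: serum-stimulated A549 lung adenocarcinoma cells; signal is phosphorylated S6 detected by cytoblot immunostaining with HRP secondary.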 The following applies: 5 h, higher = more signal.
For experiment [8], the target named is NADPH oxidase 2 (Homo sapiens) (UniProt P04839). Put plainly: compounds shifting NOX2 Amplex Red fluorescence – cell-based, HEK293-NOX2, PMA-stimulated, NOX inhibitor project, primary screen (AID 1159). Also: test concentration not given here. The conditions noted are these: 45 min, higher = more signal, called active from +8 up or from −8 down.
Chain of NADPH oxidase 2 (Homo sapiens) (P04839 whole entry, looked up): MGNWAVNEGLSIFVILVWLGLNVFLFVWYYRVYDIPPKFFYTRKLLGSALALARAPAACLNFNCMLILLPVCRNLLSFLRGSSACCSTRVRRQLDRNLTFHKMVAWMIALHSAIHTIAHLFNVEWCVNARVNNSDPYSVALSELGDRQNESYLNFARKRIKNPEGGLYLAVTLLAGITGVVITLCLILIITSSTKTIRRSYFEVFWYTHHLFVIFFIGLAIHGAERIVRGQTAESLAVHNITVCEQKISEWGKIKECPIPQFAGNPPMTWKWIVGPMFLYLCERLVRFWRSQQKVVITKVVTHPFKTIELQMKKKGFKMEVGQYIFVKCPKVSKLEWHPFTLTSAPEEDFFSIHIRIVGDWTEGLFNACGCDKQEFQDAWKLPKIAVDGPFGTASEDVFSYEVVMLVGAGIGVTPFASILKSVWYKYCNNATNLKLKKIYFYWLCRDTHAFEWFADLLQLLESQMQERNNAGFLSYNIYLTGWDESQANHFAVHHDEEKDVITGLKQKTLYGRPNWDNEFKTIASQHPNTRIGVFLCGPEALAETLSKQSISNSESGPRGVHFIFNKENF
Experiment [9] deals with NADPH oxidase 4 (Homo sapiens) (UniProt Q9NPH5). The experiment is described as follows: compounds shifting NOX4 Amplex Red fluorescence – cell-based, HEK293-NOX4, tetracycline-induced, NOX inhibitor project, primary screen (AID 1160). The following applies: HEK293-NOX4, Amplex Red H2O2 fluorescence, 45 min; higher = more signal, called active from +8 up or from −8 down.
Chain of NADPH oxidase 4 (Homo sapiens) (Q9NPH5 whole entry, looked up): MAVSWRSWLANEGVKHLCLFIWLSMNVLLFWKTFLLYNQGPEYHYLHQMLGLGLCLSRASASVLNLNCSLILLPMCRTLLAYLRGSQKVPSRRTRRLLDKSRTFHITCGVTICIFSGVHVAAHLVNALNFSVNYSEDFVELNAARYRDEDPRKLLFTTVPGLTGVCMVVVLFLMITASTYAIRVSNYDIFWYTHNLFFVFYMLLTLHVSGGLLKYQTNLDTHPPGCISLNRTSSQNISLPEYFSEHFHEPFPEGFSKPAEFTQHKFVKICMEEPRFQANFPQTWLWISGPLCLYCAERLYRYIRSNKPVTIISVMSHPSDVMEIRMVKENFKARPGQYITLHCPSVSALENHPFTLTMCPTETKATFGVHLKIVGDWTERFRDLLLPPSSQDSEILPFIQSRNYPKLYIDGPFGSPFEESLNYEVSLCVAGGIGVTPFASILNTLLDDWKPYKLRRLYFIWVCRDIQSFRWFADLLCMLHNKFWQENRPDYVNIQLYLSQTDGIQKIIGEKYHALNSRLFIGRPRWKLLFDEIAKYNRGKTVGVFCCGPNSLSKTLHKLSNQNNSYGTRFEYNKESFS
The target in experiment [10] is NADPH oxidase 5 (Homo sapiens) (UniProt Q96PH1). Put plainly: compounds shifting NOX5 Amplex Red fluorescence – cell-based, HEK293-NOX5, NOX inhibitor project, primary screen (AID 1161). The conditions noted are these: HEK293-NOX5, ionomycin, 45 min, higher = more signal.
Chain of NADPH oxidase 5 (Homo sapiens) (Q96PH1 whole entry, looked up): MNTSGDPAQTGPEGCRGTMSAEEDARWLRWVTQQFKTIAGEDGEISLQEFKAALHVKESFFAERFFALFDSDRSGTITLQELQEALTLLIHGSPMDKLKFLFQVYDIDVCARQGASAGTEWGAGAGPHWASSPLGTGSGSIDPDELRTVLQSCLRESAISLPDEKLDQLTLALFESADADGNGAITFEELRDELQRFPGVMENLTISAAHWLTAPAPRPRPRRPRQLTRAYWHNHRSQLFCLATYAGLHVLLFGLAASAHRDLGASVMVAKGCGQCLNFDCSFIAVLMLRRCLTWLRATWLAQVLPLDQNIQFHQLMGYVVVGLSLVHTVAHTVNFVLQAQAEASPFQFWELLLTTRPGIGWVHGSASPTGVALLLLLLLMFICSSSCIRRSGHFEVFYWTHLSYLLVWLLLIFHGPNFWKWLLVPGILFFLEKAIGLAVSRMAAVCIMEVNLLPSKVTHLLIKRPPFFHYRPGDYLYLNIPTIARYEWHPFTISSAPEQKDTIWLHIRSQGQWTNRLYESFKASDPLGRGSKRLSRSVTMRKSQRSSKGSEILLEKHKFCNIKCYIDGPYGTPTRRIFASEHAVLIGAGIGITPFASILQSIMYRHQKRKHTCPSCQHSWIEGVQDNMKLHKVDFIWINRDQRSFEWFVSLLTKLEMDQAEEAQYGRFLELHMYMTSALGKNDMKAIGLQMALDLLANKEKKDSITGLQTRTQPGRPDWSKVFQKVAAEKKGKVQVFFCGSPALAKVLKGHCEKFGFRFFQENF
The nature of experiment [11]: compound effects on lung adenocarcinoma cell viability – A549, calcein-AM fluorescence, 48 h, basal, profiling panel (AID 1162). Also: test concentration not given here. The following applies: higher = more signal.
A short description of experiment [12]: compound effects on differentiated 3T3-L1 adipocyte viability – cell-based, 3T3-L1 adipocytes, calcein-AM fluorescence, 48 h, basal, profiling panel (AID 1163). Also: test concentration not given here. The following applies: 3T3-L1 adipocytes viability, higher = more signal.
Experiment [13] in a line: compound effects on hepatocellular carcinoma cell viability – HepG2, calcein-AM fluorescence, 48 h, basal, profiling panel (AID 1164). Also: test concentration not given here. The conditions noted are these: higher = more signal.
Experiment [14] can be described thus: compound effects on multiple myeloma cell viability – MM1S, calcein-AM fluorescence, 48 h, basal, profiling panel (AID 1165). Also: test concentration not given here. The conditions noted are these: higher = more signal.
A short description of experiment [15]: calcein-AM signal in unstimulated myeloma cells – cell-based, calcein-AM fluorescence, 48 h, PK04 Diversity Set, profiling panel (AID 1166).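 Also: cells grown under basal conditions without added stimulus; test concentration not given here.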 The conditions noted are these: RPMI8226 myeloma viability, higher = more signal.
A short description of experiment [16]: JC-1 mitochondrial signal, unstimulated HepG2 cells – cell-based, JC-1 fluorescence, 24 h, 100 nL compound, profiling panel (AID 1167). Also: test concentration not given here. The conditions noted are these: HepG2 mitochondrial potential, higher = more signal.
The nature of experiment [17]: JC-1 mitochondrial signal, unstimulated adipocytes – cell-based, JC-1 fluorescence, 3T3-L1 adipocytes, 24 h, 100 nL compound, profiling panel (AID 1168). Also: test concentration not given here. The conditions noted are these: JC-1 mitochondrial fluorescence, higher = more signal, called active from +8 up or from −8 down.
Experiment [18] can be described thus: JC-1 mitochondrial signal, unstimulated myeloma cells – cell-based, JC-1 fluorescence, RPMI8226, 24 h, 100 nL compound, profiling panel (AID 1169). Also: test concentration not given here. The following applies: JC-1 mitochondrial potential fluorescence, higher = more signal.
Experiment [19] in a line: JC-1 mitochondrial signal, unstimulated MM1S myeloma – cell-based, JC-1 fluorescence, 24 h, 100 nL compound, profiling panel (AID 1170). Also: test concentration not given here. The following applies: MM1S mitochondrial potential, higher = more signal.
The nature of experiment [20]: resazurin metabolic signal in A549 cells – cell-based, resazurin fluorescence, 24 h, PK04 Diversity Set, profiling panel (AID 1171). Also: test concentration not given here. The conditions noted are these: A549 viability, higher = more signal, called active from +8 up or from −8 down.

On to `CC(C)(C)N1C(=O)[C@H]2[C@H]3[C@H](O)C=CC(=O)[C@@H]3CC[C@H]2C1=O`, for which the z-score was -0.0926 (inactive) in experiment [1]; -0.007 (inactive) in experiment [3]; -0.566 (inactive) in experiment [4]; -0.562 (inactive) in experiment [5]; -0.43 (inactive) in experiment [6]; 0.0787 in [7]. The z-score in experiment [8] was 0.497 (inactive); in [9], -1.67 (inactive); in experiment [10], -0.47; in experiment [11], -0.269; in [12], 0.815; in [13] it was 0.282. Moreover, the z-score in [14] is 0.326; in experiment [15] it was 0.311; in [16], 0.102; in [17] it was -0.211 (inactive); in [18], -0.0172; in experiment [19] it was 1.19. For the same molecule, the z-score in [20] was 0.0796 (inactive). Besides, the composite z-score in [2] was -0.286.

With `COC(=O)CC=C[C@@H](C)[C@@H](C=NO[C@@H]1O[C@H](COC(C)=O)[C@@H](OC(C)=O)[C@H](OC(C)=O)[C@H]1OC(C)=O)NS(=O)(=O)c1ccc(C)cc1`, the z-score in experiment [1] was -0.673 (inactive); in experiment [3] it was 0.683 (inactive); in experiment [4], 0.54 (inactive); in experiment [5], 1.1 (inactive); in experiment [6] it was 0.294 (inactive); in [7] it was -0.448. In addition, the z-score in experiment [8] was 0.837 (inactive); in [9] it was 0.968 (inactive); in [10], 0.569; in experiment [11], -0.4; in experiment [12], -0.387; in experiment [13], -0.416. Further, the z-score in [14] was 0.27; in [15], -1.81; in experiment [16] it was -0.365; in [17], -1.39 (inactive); in experiment [18], -0.736; in experiment [19], 0.049. Further, the z-score in [20] is -0.251 (inactive). Also, the composite z-score in [2] was -0.397.

For the molecule `COC(=O)[C@@H]1CC[C@H](C)[C@@H](c2ccc(C)cc2)N1C(=O)c1ccc(C=NO[C@@H](C)c2cn([C@H](CO)Cc3ccccc3)nn2)cc1`, the z-score is 0.442 (inactive) in experiment [1]; 4.57 (inactive) in experiment [3]; 1.12 (inactive) in experiment [4]; 0.809 (inactive) in [5]; 0.907 (inactive) in experiment [6]; 0.406 in experiment [7]. The z-score in experiment [8] was -3.24 (inactive); in experiment [9], -1.13 (inactive); in [10], -3.8; in [11], 0.724; in experiment [12] it was -0.412; in experiment [13] it was -0.759. For the same molecule, the z-score was -1.41 in experiment [14]; -1.92 in experiment [15]; -0.86 in experiment [16]; 0.0596 (inactive) in experiment [17]; -0.946 in experiment [18]; -0.901 in experiment [19]. The z-score in [20] was -0.392 (inactive). Besides, the composite z-score in experiment [2] is -0.0615.

Take `COC(=O)[C@H]1O[C@@H](c2c(OC)c(OC)c(C)c(OC)c2OC)[C@H](C)[C@@H](O)[C@H]1C`: the z-score in [1] was 0.855 (inactive); in experiment [3], 0.516 (inactive); in [4], 0.183 (inactive); in experiment [5], 0.92 (inactive); in [6], 0.587 (inactive); in experiment [7], 0.817. Moreover, the z-score is 0.933 (inactive) in [8]; 0.792 (inactive) in [9]; 0.194 in experiment [10]; 1.2 in experiment [11]; -0.302 in experiment [12]; 0.825 in experiment [13]. Also, the z-score in experiment [14] is 1; in experiment [15] it was 1.36; in [16], 0.438; in [17] it was 0.61 (inactive); in experiment [18] it was -0.398; in [19], -0.848. Further, the z-score in experiment [20] was -1.27 (inactive). Also, in [2], the composite z-score was -0.0505.

With `CC(=O)OC[C@H]1O[C@H](C#Cc2ccccc2)C=C[C@@H]1OC(C)=O`, the z-score in experiment [1] is 0.714 (inactive); in experiment [3] it was 1.12 (inactive); in experiment [4], -0.08 (inactive); in experiment [5], -0.0923 (inactive); in experiment [6] it was -0.219 (inactive); in experiment [7], -0.283. Moreover, the z-score in experiment [8] is 1.61 (inactive); in experiment [9], 0.415 (inactive); in experiment [10], 1.54; in [11], -0.188; in experiment [12] it was 0.0552; in experiment [13] it was -0.136. Also, the z-score was -3.51 in experiment [14]; -3.71 in experiment [15]; -1.65 in experiment [16]; 0.458 (inactive) in experiment [17]; -1.04 in [18]; -2.48 in experiment [19]. The z-score in [20] is -0.713 (inactive). Further, the composite z-score in experiment [2] is -0.234.
